This note sets out measurements from PubChem BioAssay (NCATS).

“And” between values parts separate entries of the source, which are not always exact repeats. Identical values can stand only once. Records with an inconclusive call do not appear. Unmarked numbers belong to inactive results. The source made the active and inactive calls. Calls follow the shape of the dose curve; as a rule, active = well fitted inhibition curve with a large enough effect; inconclusive = small, poorly fitted or top-dose-only effect; inactive = flat fitted curve, though single readings scatter.

In one assay the test system is CRL-7250. Nature of the assay: Cytotoxic Profiling of Annotated Libraries Using Quantitative High-Throughput Screening (AID 1296008). Also: potency is read from the fitted curve at half-maximal effect. As to max response: % is scaled to controls: 0 for no effect and ±100 for the full control effect. The conditions noted are these: Five cell lines viability, CellTiter-Glo ATP luminescence, 48-72 h; max response: hits give low values. The essentials: (§1)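 Cytotoxicity was measured as CellTiter-Glo ATP luminescence, read after 10 min at room temperature. Compound treatment of the cells lasted 48 or 72 hr at 37 degrees Celsius in a qHTS format.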

The subject of the next assay is HEK293. Described as above. To be noted: Five cell lines viability, CellTiter-Glo ATP luminescence, 48-72 h; max response: hits give low values. The essentials: as §1
Assay [1] relates to HaCat. The description is as above. The conditions noted are these: Five cell lines viability, CellTiter-Glo ATP luminescence, 48-72 h; max response: hits give low values. An outline of the steps:
as §1
A general note: Cellular ATP, detected with luciferase, serves as a proxy for viable cell number.

In the next assay the test system is KB-3-1. Described as above. To be noted: Five cell lines viability, CellTiter-Glo ATP luminescence, 48-72 h; max response: hits give low values. The essentials:
as §1

Another assay concerns NIH3T3. Described as above. The conditions noted are these: Five cell lines viability, CellTiter-Glo ATP luminescence, 48-72 h; max response: hits give low values. An outline of the steps: as §1
The subject of assay [2] is HACAT. Nature of the assay: qHTS assay to identify novel small-molecules to repurpose for Merkel cell carcinoma treatment (AID 1296009). To be noted: MCC and control cell lines, CellTiter-Glo viability, 72 h; at 44.8 µM (top of the series) unless noted. The essentials: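 Cell viability measured by CellTiter-Glo following 72 hr compound treatment at 37 degree celsius, with NPC and MIPE libraries tested in 8- and 11-point concentration series.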
For orientation: Quantitative high-throughput screening tests each substance at several concentrations.

A further assay relates to TAB109. Nature of the assay: qHTS profiling for inhibitors of Plasmodium falciparum proliferation (AID 504749).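 Also: 0% = DMSO vehicle and full inhibition = artemisinin control.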 To be noted: P. falciparum in erythrocytes, SYBR Green DNA, 72 h; series mostly up to 28.7 µM. The essentials: (§2)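 In a 72 h erythrocytic culture (37 C, humidified, 5% CO2) at 2.5% hematocrit and 0.3% starting parasitemia, compounds were tested; SYBR Green I in detergent lysis buffer stained parasite DNA overnight.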

The next assay deals with TAB113. The description is as above. The conditions noted are these: P. falciparum in erythrocytes, SYBR Green DNA, 72 h; series mostly up to 28.7 µM. An outline of the steps: as §2
The test system of another assay is TAB165. The assay is described as above. The conditions noted are these: P. falciparum in erythrocytes, SYBR Green DNA, 72 h; series mostly up to 28.7 µM. An outline of the steps: as §2
A further assay deals with W2. The description is as above. To be noted: P. falciparum in erythrocytes, SYBR Green DNA, 72 h; series mostly up to 28.7 µM. An outline of the steps: as §2
Also: nearly all actives have a fitted effect of over 60% in size.

For `COc1cc(CCc2cc(NC(=O)c3ccc(N4C[C@@H](C)N[C@@H](C)C4)cc3)n[nH]2)cc(OC)c1`, the Potency with CRL-7250 is 4.69 µM (active) and 8.2 µM (active); in the assay with HEK293, 2.96 µM (active); in the assay with KB-3-1, 9.35 µM (active); in the assay with NIH3T3, 10.5 µM (active). Moreover, the outcome in the assay on HaCat [1] and with HACAT [2] was inactive.

Take `C=CC(=O)Nc1cccc(Nc2nc(NC3CCC(N(C)C)CC3)nc3c2ncn3C(C)C)c1` (configuration not stated): the Potency in the assay with CRL-7250 is 590 nM (active); with HEK293 it was 1.32 µM (active); in the assay on HaCat [1], 7.43 µM (active); with NIH3T3, 14.8 µM (active).

Turning to `Oc1ccc([C@@H]2Oc3ccc(O)cc3[C@@H]3CCC[C@@H]32)cc1`, the max response with CRL-7250 is -17% and -0.0013%. In addition, the results for the Potency with HEK293 and in the assay with KB-3-1 were 11.8 µM (active) and 14.8 µM (active), respectively.

Regarding `O=C(O)[C@H](CC(=O)N1C[C@@H]2CCCC[C@H]2C1)Cc1ccccc1`, the outcome in the assay on CRL-7250, in the assay on HaCat [1], in the assay with NIH3T3 and in the assay with HACAT [2] was inactive. In addition, the max response with HEK293 is -4.31%; in the assay on KB-3-1, 2.32%.

With `COc1ccc([C@@H]2CNC(=O)C2)cc1OC1CCCC1`, the Potency entry in the assay with TAB109, in the assay on TAB113, with TAB165 and in the assay on W2 was “inactive” in each case. The molecule was called inactive in the assay on CRL-7250, in the assay with HaCat [1], with KB-3-1, with NIH3T3 and in the assay on HACAT [2]. The max response with HEK293 is 2.8%.

On to `OCC(O)C(O)C(O)CO` (configuration not stated), for which the Potency result in the assay with TAB109, in the assay with TAB113, with TAB165 and in the assay on W2 was “inactive” throughout. The max response with CRL-7250 is -10.5%; in the assay on HEK293, -3.06%; with HaCat [1], -1.15%; in the assay on KB-3-1 it was -4.24%; in the assay on NIH3T3, 2.68%.

For `Cn1cnc2c(F)c(Nc3ccc(Br)cc3F)c(C(=O)NOCCO)cc21`, the Potency in the assay with CRL-7250 is 23.5 µM (active) and 7.31 µM (active). Besides, the max response is -7.34% with HEK293; -0.774% and -5.49% in the assay with KB-3-1.

`COc1cc2ncnc(Nc3cccc(Br)c3)c2cc1OC`: the max response in the assay on CRL-7250 was -23.5%; in the assay with HEK293 it was -29.7%; in the assay on NIH3T3, -22%. Also, in the assay with KB-3-1, the molecule was classed as inactive.

On to `Cn1c(Nc2ccc(C(F)(F)F)cc2)nc2cc(Oc3ccnc(-c4ncc(C(F)(F)F)[nH]4)c3)ccc21`, for which the Potency in the assay on CRL-7250 was 372 nM (active); in the assay on HEK293, 26.4 µM (active); with KB-3-1, 11.8 µM (active).

`c1ccc(CNc2nc(NCc3ccccc3)c3ccccc3n2)cc1`: the max response with CRL-7250 is -7.33%. Moreover, the Potency was 14.8 µM (active) with HEK293 and 26.4 µM (active) in the assay with KB-3-1.

Regarding `O=C1NC(=O)[C@@H](c2cn3c4c(cccc24)CCC3)[C@H]1c1c[nH]c2ccccc12`, the Potency with CRL-7250 is 13200 nM (active); in the assay with HEK293, 0.662 µM (active); in the assay with KB-3-1, 0.833 µM (active); with NIH3T3, 2.09 µM (active). Moreover, the call with HaCat [1] and in the assay with HACAT [2] was inactive.

With `COc1ccc(CCC(=O)c2c(O)cc(O[C@@H]3O[C@H](CO)[C@@H](O)[C@H](O)[C@@H]3O[C@@H]3O[C@@H](C)[C@H](O)[C@@H](O)[C@@H]3O)cc2O)cc1O`, the max response in the assay with CRL-7250 was -4.09%; with HEK293 it was -11.6%; in the assay on KB-3-1, -1.61%. Moreover, the call in the assay with HaCat [1], with NIH3T3 and with HACAT [2] was inactive.

Take `Cc1ccc2nc(NCCN)c3ncc(C)n3c2c1`: the Potency with CRL-7250 is 16600 nM (active); in the assay with HEK293, 4.18 µM (active); with KB-3-1, 3.32 µM (active).

`Oc1cc(-c2nc(-c3ccccc3)[nH]c2-c2ccncc2)ccc1Cl`: the values for the max response in the assay on CRL-7250 and with KB-3-1 were -23.8% and -18.3%, respectively. Moreover, in the assay with HEK293, the Potency is 23.5 µM (active).

With `CC(=O)N1CCN(c2ccc(OCc3nn(C)c(C)c3-c3cccc4c(CCCOc5cccc6ccccc56)c(C(=O)O)n(Cc5cccnc5)c34)cc2)CC1`, the outcome in the assay on CRL-7250, in the assay with HaCat [1], in the assay on KB-3-1 and in the assay on HACAT [2] was inactive. Besides, the figures for the max response with HEK293 and in the assay on NIH3T3 were -15.3% and -8.89%, respectively.

For `O=C(c1ccc(F)cc1)N1CCC[C@H](c2nc(-c3ccc(F)cc3)no2)C1`, the max response in the assay on CRL-7250 was 3.37%; in the assay with HEK293, -0.935%. In addition, the molecule was called inactive in the assay on HaCat [1], in the assay with NIH3T3 and in the assay on HACAT [2].

`Cn1cc(-c2cnn3c(N)c(Br)c([C@H]4CCCNC4)nc23)cn1`: the Potency was 20900 nM (active) in the assay on CRL-7250, 0.418 µM (active) with HEK293, 10.5 µM (active) with KB-3-1 and 0.662 µM (active) in the assay with NIH3T3.

`O=C1c2cccc(O)c2C(=O)c2c(O)cc(CO)cc21`: the max response in the assay on CRL-7250 is -9.37%; in the assay on HaCat [1], -18.1%; in the assay with KB-3-1, -6.13%; in the assay on NIH3T3 it was -5.61%.

Consider `CC(C)C[C@H](NC(=O)[C@@H](NC(=O)c1cccc(-c2ccccc2)n1)[C@@H](C)O)B(O)O`, for which the Potency was 92 nM (active) with CRL-7250; 526 nM (active) and 580 nM (active) with HaCat [1]; 187 nM (active) and 184 nM (active) in the assay on KB-3-1; 118 nM (active) and 116 nM (active) with NIH3T3.
